Where a name gives a salt, the structure may show the parent alone.
How the values were obtained:
Assay in all cases: Euclidean distance of Cell Painting phenotypic profile (signed KS, 77 features) to DMSO centroid (dimensionless distance); 5 or 10 uM (library dependent); higher = stronger phenotypic change vs DMSO (phenoactivity)
Conditions in all cases: 48 h
786-O = tested on: 786-O
Outline: (§1)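 Phenoactivity is computed as Euclidean distance to the median vehicle profile. The profiles, drawn from 77 Harmony features scored as signed Kolmogorov-Smirnov statistics versus same-plate vehicle wells, were corrected for plate position, correlation-weighted and replicate-averaged at the top dose. Stained cells were imaged confocally at 20X (9 fields/well) after 48 h with library compounds at 10 or 5 uM, 0.1% DMSO final, in five cancer lines and a healthy fibroblast line.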

A549 = tested on: A549
Outline: as §1

DU145 = tested on: DU145
Outline: as §1

FB = tested on: FB
Outline: as §1

HEPG2 = tested on: HEPG2
Outline: as §1

OVCAR4 = tested on: OVCAR4
Outline: as §1

Structure (SMILES)	Euclidean distance (786-O)	Euclidean distance (A549)	Euclidean distance (DU145)	Euclidean distance (FB)	Euclidean distance (HEPG2)	Euclidean distance (OVCAR4)
CCCC(=O)[O-].[Na+] [Sodium butyrate]	1.42	0.966	1.17	1.13	0.665	1.51
C[C@H](NC(=O)[C@@H](Cc1ccc2ccccc2c1)NC(=O)[C@@H](C)N)C(=O)N[C@@H](Cc1c[nH]c2ccccc12)C(=O)N[C@H](Cc1ccccc1)C(=O)N[C@@H](CCCCN)C(N)=O	1.39	0.626	1.01	0.873	2.01	1.29
Cc1cn([C@@H]2C[C@@H](O)[C@H](CO)O2)c(=O)[nH]c1=O [Telbivudine]	1.15	0.884	0.651	1.53	0.469	1.12
O=C(O)C(O)C(O)C(=O)O (centres undefined) [Tartaric acid]	0.758	0.688	0.848	1.25	0.481	0.632
COc1ccc(-c2ccc3c(N4CCOCC4)nc(N4C[C@@H](C)O[C@@H](C)C4)nc3n2)cc1CO	1.93	2.15	1.96	3.61	2	2.43
Cn1cnc(N)c2ncnc1-2 [3-Methyladenine]	1.21	1.11	1.58	1.28	1.37	0.677
CC(S)C(=O)NCC(=O)O (centres undefined) [Tiopronin]	1.57	0.822	1.09	0.869	2.07	1.32
CCCCC1=NC2(CCCC2)C(=O)N1Cc1ccc(-c2ccccc2-c2nnn[nH]2)cc1 [Irbesartan]	1.03	0.928	0.351	0.966	0.777	1.79
Cc1ccc(-c2ncc(Cl)cc2-c2ccc(S(C)(=O)=O)cc2)cn1 [Etoricoxib]	0.705	0.64	0.802	1.09	0.559	0.802
C[C@H]1CN(C[C@H](Cc2ccccc2)C(=O)NCC(=O)O)CC[C@@]1(C)c1cccc(O)c1 [Alvimopan dihydrate]	0.875	0.429	1.89	0.594	0.342	0.96
CCC(=O)OCC(=O)[C@@]1(OC(=O)CC)[C@@H](C)C[C@H]2[C@@H]3CCC4=CC(=O)C=C[C@]4(C)[C@@]3(Cl)[C@@H](O)C[C@@]21C [Beclomethasone dipropionate]	1.09	2.14	2.46	1.95	0.575	1.8
CCC(c1ccccc1)c1c(O)c2ccccc2oc1=O (centres undefined) [Phenprocoumon]	0.851	1.11	0.728	1.04	0.975	0.957
COc1cc2nccc(Oc3ccc(NC(=O)C4(C(=O)Nc5ccc(F)cc5)CC4)cc3)c2cc1OC [Cabozantinib malate (XL184)]	1.85	2.98	1.3	2.84	1.89	2.25
CCCNC(C)C(=O)Nc1ccccc1C (centres undefined) [Prilocaine hydrochloride]	0.697	0.662	0.635	0.843	0.473	0.791
Nc1ccc(S(=O)(=O)Nc2cnc3ccccc3n2)cc1 [Sulfaquinoxaline sodium]	0.778	0.727	1.65	1.36	0.697	0.684
CN(C)c1cc(NC(=O)CNC(C)(C)C)c(O)c2c1C[C@H]1C[C@H]3[C@H](N(C)C)C(O)=C(C(N)=O)C(=O)[C@@]3(O)C(O)=C1C2=O [Tigecycline]	1.81	0.996	1.03	1.6	1.09	1.18
CC(C)NC(=O)COc1cccc(-c2nc(Nc3ccc4[nH]ncc4c3)c3ccccc3n2)c1	2.53	3.23	3.11	2.67	1.76	2.43
O=C(O)c1ccccc1OP(=O)(O)O [Fosfosal]	0.982	0.849	0.86	0.671	0.711	1.11
N[C@@H](Cc1c[nH]c2ccc(O)cc12)C(=O)O [5-hydroxytryptophan (5-HTP)]	1.11	0.965	0.903	0.927	0.404	0.744
O=c1ccc2ccccc2o1 [Coumarin]	1.02	0.975	1.08	1.25	0.824	1.2
Cc1ccc(Nc2c(F)cccc2Cl)c(CC(=O)O)c1 [Lumiracoxib]	1.54	0.989	0.9	1.33	0.549	1.36
Cn1cc(-c2ccc3nnc(Sc4ccc5ncccc5c4)n3n2)cn1	1.56	2.02	1.64	0.87	0.766	0.987
NCCc1c[nH]cn1 [Histamine Phosphate]	1.2	0.956	1.77	1.25	1.23	1.04
O=C(O)c1cc(/N=N/c2ccc(S(=O)(=O)Nc3ccccn3)cc2)ccc1O [Sulfasalazine]	1.02	0.839	0.638	1.14	0.963	0.897
Clc1ccc2nsnc2c1NC1=NCCN1 [Tizanidine]	1.07	0.538	0.815	0.569	0.572	0.608

Structure (SMILES)	Euclidean distance (786-O)	Euclidean distance (A549)	Euclidean distance (DU145)	Euclidean distance (FB)	Euclidean distance (HEPG2)	Euclidean distance (OVCAR4)
Cc1c(C(=O)NN2CCCCC2)nn(-c2ccc(Cl)cc2Cl)c1-c1ccc(I)cc1	1.16	1.17	0.842	1.03	0.6	0.903
CC1=C(CC(=O)O)c2cc(F)ccc2/C1=C\c1ccc([S+](C)[O-])cc1 (centres undefined) [Sulindac]	0.824	0.664	0.975	0.812	1.5	1.26
Cc1[nH]c(/C=C2\C(=O)Nc3ccc(S(=O)(=O)N(C)c4cccc(Cl)c4)cc32)c(C)c1C(=O)N1CCN(C)CC1	2.57	3.08	2.03	2.51	1.47	3.13
O=C(/C=C/c1ccccc1)NC(NC(=S)Nc1cccc2cccnc12)C(Cl)(Cl)Cl (centres undefined) [Salubrinal]	0.979	1.28	1	1.21	1.04	1.28
CC1(C)S[C@@H]2[C@H](NC(=O)Cc3ccccc3)C(=O)N2[C@H]1C(=O)O [Penicillin G Sodium]	1.04	0.576	1.12	0.979	0.871	1.93
CS(=O)(=O)Nc1cc2occ(NC=O)c(=O)c2cc1Oc1ccccc1 [Iguratimod]	0.942	0.587	2.23	1.05	0.878	0.85
C=C[C@]1(C)C[C@@H](OC(=O)CS[C@@H]2C[C@H]3CC[C@@H](C2)N3C)[C@]2(C)[C@H](C)CC[C@]3(CCC(=O)[C@H]32)[C@@H](C)[C@@H]1O [Retapamulin]	1.44	1.81	1.32	1.51	1.51	1.59
Cc1cc(C)cc(OCC2CNC(=O)O2)c1 (centres undefined) [Metaxalone]	0.96	0.856	0.745	0.753	0.417	1.15
COc1cc(Nc2ncc3c(n2)-c2ccc(Cl)cc2C(c2c(F)cccc2OC)=NC3)ccc1C(=O)O [Alisertib (MLN8237)]	2.85	3.22	2.99	3.08	2.23	2.8
CCCCCNC(=N)N/N=C/c1c[nH]c2ccc(OC)cc12 [Tegaserod Maleate]	5.85	4.48	5.39	6.34	4.98	5.08
CCOC(=O)[C@H](CCc1ccccc1)N[C@H]1CS[C@H](c2cccs2)CN(CC(=O)O)C1=O [Temocapril HCl]	0.717	0.454	0.716	0.895	0.434	0.878
C#Cc1cccc(Nc2ncnc3cc(OCCOC)c(OCCOC)cc23)c1 [Erlotinib]	1.68	2.34	1.94	3.62	0.991	1.87
CC(C)NCC(O)COc1cccc2ccccc12 (centres undefined) [Propranolol HCl]	1.23	0.818	0.949	0.645	0.798	1.01
CCN(CC)CCOc1ccc2c(c1)C(=O)c1cc(OCCN(CC)CC)ccc1-2 [Tilorone dihydrochloride]	2.8	3.87	2.37	5.04	4.45	3.1
N#C/C(=C(/N)Sc1ccc(N)cc1)c1ccccc1C(F)(F)F	0.949	1.46	0.889	1.1	1.41	0.988
Cc1c(-c2ccc(-c3ccccc3F)cc2)nc2ccc(F)cc2c1C(=O)O [Brequinar]	1.61	1.46	0.974	0.698	1.44	1.45
Oc1ccc(-c2nc(-c3ccc(F)cc3)c(-c3ccncc3)[nH]2)cc1	1.58	0.841	1.39	1.38	2.99	2.17
CCCCCCCCN=c1ccn(CCCCCCCCCCn2ccc(=NCCCCCCCC)cc2)cc1 [Octenidine Dihydrochloride]	6.46	4.73	6.38	6.45	4.62	6.71
O=C(/C=C/C#Cc1cccc(NS(=O)(=O)c2ccccc2)c1)NO [Oxamflatin]	3.39	3.01	2.81	4.53	2.79	3.64
CC#CCn1c(N2CCC[C@@H](N)C2)nc2c1c(=O)n(Cc1nc(C)c3ccccc3n1)c(=O)n2C [Linagliptin]	0.904	0.984	0.641	1.4	0.628	0.529
CC[C@H](C)[C@H](NC(=O)[C@H]([C@@H](C)CC)N(C)C(C)=O)C(=O)N[C@H](C(=O)N[C@@H](CC(C)C)C(=O)[C@@]1(C)CO1)[C@@H](C)O [Epoxomycin]	2.19	2.8	2.62	2.62	2.95	3.12
O=c1cc(N2CCOCC2)oc2c1ccc1ccccc12	0.913	1.57	1.41	3.23	1.42	4.01
Cc1c(N(C)C)c(=O)n(-c2ccccc2)n1C [Amidopyrine]	1.3	0.92	0.804	1.15	1.63	1.17
O=C1OC(CN2CCOCC2)CN1/N=C/c1ccc([N+](=O)[O-])o1 (centres undefined) [Furaltadone HCl]	0.929	1.35	1.24	1.24	0.808	2.22
